We go through 15 molecules from PubChem BioAssay (NCI).

The panel holds about 83,000 compounds, 20% with a hit somewhere; the sample as a whole holds those more often.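 Cells were grown in 96-well plates and exposed to the test compound at a single concentration for 48 hours; results are reported as percent growth, with values below 10 considered active.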 Values without a mark were called inactive. Calls of active or inactive are those of the source.

In the test the test system is A549/ATCC NSCLC. As to the kind of experiment: NCI-60 one-dose screen, 48 h (100 = growth as untreated, 0 = no growth, -100 = all killed). To be noted: 10 µM unless noted.
Turning to `OC(c1ccccc1)c1nnc(SCc2ccccc2)n1Cc1ccccc1` (stereo not given), the growth was 94.1%.
With `COc1ccc(/C=C2\SC(=Nc3ccccc3)NC2=O)cc1` the figure was -74.8% (active).
Regarding `COc1ccc(-n2c(C(O)c3ccccc3)nn(CN3CCOCC3)c2=S)cc1` (stereo not given), the growth is 103%.
With `CN(O)c1nc(N(C)O)nc(N2CCOCC2)n1` the figure was 33%; with `O=C(NC(=S)Nc1cccc(NC(=S)NC(=O)c2ccccc2)c1)c1ccccc1`, 57.6%; with `Cn1c2c(c(=O)[nH]c1=O)NC1=C(C(=O)c3ccccc31)C1(C=C(O)c3ccccc31)N2` (stereo not given), 102%.
As for `Nc1nc(Nc2cccc(F)c2)nc2ccccc12`, the growth is 46.3%.
With `COc1cc(OC)cc(N2C(=O)N(Cc3ccc(C(C)(C)C)cc3)c3ccccc3S2(=O)=O)c1` the figure was 93.3%.
With `CC/C=C\C[C@H](O)C/C=C1/C(=O)C=C[C@@H]1C/C=C\CCCC(=O)OCCS(=O)(=O)c1ccccc1`, the growth was 78.1%.
With `COc1ccc(C2Nc3ncnc(N)c3N=C3c4ccccc4C(=O)C32)cc1` (stereo not given) the figure was 96.3%; with `O=CCCCC(O)C=O` (stereo not given), 105%.
Take `COC(=O)/C(=C\c1c(-c2ccccc2)[nH]c2ccccc12)S(C)(=O)=O`: the growth was 38.6%.
With `COc1ccc(-c2nsc3c2NC(=O)CC3c2ccsc2)cc1` (stereo not given) the figure was 27.4%.
With `FC(F)(F)c1cccc(Nc2nc(-c3ccccc3)nc3ncccc23)c1` the figure was 82.3%.
With `COC(=O)/C(=C\c1c(C)[nH]c2ccccc12)S(=O)(=O)c1ccccc1` the figure was 23.7%.
